Tests used:
Assay in all cases: DAPPL (digital affinity profiling via proximity ligation, sequencing); 10 mM Tris-HCl pH 7.5, 50 mM NaCl, 1 mM DTT, 4% glycerol, room temperature, 30 min; GST-TFs on glutathione beads, 16-mer random dsDNA library, 0.1% formaldehyde crosslink after washing; high values mean tight binding
Details in all cases: protein: recombinant; tags: N-terminal GST; dsDNA, one strand shown
[1] = target: T1, ELK1 (Homo sapiens, UniProt P19419 1-428)
T1 sequence: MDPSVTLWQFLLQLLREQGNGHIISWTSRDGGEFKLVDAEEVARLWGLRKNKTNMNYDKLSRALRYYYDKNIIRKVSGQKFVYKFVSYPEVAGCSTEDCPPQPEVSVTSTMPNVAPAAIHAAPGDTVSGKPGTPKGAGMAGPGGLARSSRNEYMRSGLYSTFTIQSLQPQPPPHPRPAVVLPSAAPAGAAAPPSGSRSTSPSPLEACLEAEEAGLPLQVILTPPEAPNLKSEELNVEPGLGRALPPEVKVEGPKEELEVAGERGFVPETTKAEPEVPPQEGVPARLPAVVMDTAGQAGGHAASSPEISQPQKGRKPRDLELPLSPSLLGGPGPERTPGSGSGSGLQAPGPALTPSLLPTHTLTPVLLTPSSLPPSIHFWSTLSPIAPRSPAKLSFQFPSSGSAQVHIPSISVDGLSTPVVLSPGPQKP
In short: (§1)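 GST fusions of human transcription factors were expressed in yeast and captured with glutathione beads. Once given DNA barcodes and pooled alongside a tag-only sample, they were incubated for 30 min at room temperature with 200 nmole of a random double-stranded 16-mer DNA library in Tris/NaCl/DTT/glycerol buffer, then washed, crosslinked (0.1% formaldehyde), proximity-ligated, PCR-amplified and sequenced on an Illumina NextSeq500. The binding signal of each hexamer is its read frequency for a factor divided by its frequency for the tag-only sample.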

[2] = target: T2, GABPA (Homo sapiens, UniProt Q06546 1-454)
T2 sequence: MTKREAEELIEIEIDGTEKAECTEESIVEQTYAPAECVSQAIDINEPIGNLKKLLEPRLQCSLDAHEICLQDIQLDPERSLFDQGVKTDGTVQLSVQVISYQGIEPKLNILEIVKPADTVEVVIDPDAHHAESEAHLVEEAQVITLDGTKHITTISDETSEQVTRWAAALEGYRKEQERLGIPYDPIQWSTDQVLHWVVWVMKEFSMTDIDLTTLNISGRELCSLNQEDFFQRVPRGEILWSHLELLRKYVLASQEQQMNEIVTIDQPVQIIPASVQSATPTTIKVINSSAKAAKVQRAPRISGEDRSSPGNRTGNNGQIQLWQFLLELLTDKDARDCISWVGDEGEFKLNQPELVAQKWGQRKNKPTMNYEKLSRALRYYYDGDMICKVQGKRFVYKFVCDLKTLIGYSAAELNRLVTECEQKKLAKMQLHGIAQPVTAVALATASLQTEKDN
In short: as §1

[3] = target: T3, ERG (Homo sapiens, UniProt P11308 1-479)
T3 sequence: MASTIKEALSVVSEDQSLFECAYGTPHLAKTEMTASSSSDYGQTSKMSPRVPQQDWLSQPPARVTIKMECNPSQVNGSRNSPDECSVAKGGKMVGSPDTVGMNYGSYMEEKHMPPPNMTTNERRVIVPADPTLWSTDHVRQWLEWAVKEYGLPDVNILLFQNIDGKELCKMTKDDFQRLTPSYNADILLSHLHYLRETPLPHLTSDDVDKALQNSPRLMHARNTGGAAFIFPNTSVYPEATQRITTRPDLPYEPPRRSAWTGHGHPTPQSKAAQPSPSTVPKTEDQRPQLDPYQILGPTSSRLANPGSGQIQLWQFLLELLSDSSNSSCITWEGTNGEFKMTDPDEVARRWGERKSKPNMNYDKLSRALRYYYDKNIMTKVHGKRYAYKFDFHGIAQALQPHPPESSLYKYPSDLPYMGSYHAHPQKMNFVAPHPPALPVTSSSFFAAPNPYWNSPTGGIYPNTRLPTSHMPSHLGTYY
In short: as §1

[4] = target: ELF1 (Homo sapiens, UniProt P32519 1-619)
In short: as §1

[5] = target: T4, EHF (Homo sapiens, UniProt Q9NZC4 1-300)
T4 sequence: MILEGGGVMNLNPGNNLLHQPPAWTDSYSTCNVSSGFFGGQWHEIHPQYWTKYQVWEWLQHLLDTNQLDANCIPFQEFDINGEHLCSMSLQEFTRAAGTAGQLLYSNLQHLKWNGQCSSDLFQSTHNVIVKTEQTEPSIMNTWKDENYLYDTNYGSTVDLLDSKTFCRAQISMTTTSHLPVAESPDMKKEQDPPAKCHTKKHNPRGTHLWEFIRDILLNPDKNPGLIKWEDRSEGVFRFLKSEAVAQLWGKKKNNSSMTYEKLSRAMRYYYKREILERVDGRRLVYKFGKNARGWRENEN
In short: as §1

[6] = target: SPIB (Homo sapiens, UniProt Q01892 1-262)
In short: as §1

[7] = target: ETV5 (Homo sapiens, UniProt P41161 1-510)
In short: as §1

[8] = target: T5, SPIC (Homo sapiens, UniProt Q8N5J4 1-248)
T5 sequence: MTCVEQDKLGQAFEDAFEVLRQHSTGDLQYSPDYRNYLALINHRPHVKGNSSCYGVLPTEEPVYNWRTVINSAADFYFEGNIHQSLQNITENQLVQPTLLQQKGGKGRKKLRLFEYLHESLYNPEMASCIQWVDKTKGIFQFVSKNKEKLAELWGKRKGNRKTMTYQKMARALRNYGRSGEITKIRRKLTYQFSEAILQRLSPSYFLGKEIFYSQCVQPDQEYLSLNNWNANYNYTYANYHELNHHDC
In short: as §1

[9] = target: ELF4 (Homo sapiens, UniProt Q99607 1-663)
In short: as §1

[10] = target: T6, ELK4 (Homo sapiens, UniProt P28324-2 1-405)
T6 sequence: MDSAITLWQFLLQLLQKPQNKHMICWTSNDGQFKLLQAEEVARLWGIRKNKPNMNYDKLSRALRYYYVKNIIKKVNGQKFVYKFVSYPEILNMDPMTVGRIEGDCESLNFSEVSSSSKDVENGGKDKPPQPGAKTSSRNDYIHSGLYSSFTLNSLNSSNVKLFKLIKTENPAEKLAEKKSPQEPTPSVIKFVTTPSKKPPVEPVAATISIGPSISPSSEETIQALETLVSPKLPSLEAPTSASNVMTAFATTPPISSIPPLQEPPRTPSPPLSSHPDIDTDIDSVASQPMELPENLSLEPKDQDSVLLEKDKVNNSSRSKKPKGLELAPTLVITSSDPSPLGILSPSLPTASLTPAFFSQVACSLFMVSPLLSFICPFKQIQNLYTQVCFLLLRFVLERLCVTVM
In short: as §1

[11] = target: T7, ELF3 (Homo sapiens, UniProt P78545 1-371)
T7 sequence: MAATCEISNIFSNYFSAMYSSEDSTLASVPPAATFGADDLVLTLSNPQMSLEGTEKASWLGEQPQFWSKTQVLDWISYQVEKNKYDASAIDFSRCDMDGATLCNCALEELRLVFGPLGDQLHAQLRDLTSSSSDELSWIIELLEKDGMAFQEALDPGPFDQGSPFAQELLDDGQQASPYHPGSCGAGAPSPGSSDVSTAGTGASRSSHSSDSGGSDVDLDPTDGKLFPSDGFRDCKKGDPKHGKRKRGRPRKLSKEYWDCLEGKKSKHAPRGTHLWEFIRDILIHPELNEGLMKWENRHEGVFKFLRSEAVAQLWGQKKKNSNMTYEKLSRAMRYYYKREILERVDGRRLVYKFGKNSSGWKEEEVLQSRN
In short: as §1

[12] = target: T8, ETV3L (Homo sapiens, UniProt Q6ZN32 1-361)
T8 sequence: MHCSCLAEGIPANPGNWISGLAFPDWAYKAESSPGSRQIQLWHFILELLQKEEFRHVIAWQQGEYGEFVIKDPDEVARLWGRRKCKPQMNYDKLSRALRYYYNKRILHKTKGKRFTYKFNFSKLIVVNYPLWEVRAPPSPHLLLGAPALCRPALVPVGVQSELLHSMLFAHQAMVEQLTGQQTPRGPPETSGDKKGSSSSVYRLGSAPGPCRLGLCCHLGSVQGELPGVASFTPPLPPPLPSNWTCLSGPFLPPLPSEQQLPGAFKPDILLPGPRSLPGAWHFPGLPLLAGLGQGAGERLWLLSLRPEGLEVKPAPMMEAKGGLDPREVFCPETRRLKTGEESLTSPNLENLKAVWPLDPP
In short: as §1

[13] = target: T9, SPDEF (Homo sapiens, UniProt O95238 1-335)
T9 sequence: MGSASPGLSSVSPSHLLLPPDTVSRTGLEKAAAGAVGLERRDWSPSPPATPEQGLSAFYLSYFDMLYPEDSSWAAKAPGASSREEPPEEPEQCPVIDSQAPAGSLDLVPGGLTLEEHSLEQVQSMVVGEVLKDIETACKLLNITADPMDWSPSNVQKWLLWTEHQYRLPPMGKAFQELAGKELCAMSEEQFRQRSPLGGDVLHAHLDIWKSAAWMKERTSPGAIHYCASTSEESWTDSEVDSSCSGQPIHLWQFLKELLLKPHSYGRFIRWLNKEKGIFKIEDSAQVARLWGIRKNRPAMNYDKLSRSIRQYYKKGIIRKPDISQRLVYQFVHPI
In short: as §1

[14] = target: T10, ETV7 (Homo sapiens, UniProt Q9Y603 1-341)
T10 sequence: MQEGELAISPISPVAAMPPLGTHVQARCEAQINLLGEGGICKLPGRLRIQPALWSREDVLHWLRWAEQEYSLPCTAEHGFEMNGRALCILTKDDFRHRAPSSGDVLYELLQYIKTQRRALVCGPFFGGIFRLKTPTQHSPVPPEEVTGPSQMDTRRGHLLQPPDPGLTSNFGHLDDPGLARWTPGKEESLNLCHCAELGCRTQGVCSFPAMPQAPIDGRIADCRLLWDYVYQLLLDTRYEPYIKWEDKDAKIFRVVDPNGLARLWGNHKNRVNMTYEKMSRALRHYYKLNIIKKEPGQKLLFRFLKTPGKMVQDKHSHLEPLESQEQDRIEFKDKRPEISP
In short: as §1

[15] = target: ETV6 (Homo sapiens, UniProt P41212 1-452)
In short: as §1

Sequence of ETV6 (P41212 whole entry): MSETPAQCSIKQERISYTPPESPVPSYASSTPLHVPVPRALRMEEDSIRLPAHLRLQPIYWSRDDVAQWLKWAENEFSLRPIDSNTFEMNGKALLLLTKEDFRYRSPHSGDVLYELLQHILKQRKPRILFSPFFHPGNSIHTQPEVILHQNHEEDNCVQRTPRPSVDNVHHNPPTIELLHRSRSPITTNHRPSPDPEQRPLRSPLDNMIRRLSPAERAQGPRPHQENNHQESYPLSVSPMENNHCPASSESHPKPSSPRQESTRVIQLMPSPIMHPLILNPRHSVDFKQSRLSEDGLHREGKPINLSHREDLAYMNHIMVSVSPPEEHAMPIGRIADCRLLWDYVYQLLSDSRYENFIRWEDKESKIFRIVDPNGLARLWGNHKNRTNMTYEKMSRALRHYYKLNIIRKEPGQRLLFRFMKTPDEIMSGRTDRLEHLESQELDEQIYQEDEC
Sequence of SPIB (Q01892 whole entry): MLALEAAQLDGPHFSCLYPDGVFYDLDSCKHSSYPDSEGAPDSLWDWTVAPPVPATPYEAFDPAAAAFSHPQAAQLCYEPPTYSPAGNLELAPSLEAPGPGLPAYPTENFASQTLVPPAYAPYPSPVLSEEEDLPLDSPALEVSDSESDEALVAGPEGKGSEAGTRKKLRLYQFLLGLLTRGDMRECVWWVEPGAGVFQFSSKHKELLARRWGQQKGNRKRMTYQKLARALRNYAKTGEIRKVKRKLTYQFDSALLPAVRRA
Sequence of ETV5 (P41161 whole entry): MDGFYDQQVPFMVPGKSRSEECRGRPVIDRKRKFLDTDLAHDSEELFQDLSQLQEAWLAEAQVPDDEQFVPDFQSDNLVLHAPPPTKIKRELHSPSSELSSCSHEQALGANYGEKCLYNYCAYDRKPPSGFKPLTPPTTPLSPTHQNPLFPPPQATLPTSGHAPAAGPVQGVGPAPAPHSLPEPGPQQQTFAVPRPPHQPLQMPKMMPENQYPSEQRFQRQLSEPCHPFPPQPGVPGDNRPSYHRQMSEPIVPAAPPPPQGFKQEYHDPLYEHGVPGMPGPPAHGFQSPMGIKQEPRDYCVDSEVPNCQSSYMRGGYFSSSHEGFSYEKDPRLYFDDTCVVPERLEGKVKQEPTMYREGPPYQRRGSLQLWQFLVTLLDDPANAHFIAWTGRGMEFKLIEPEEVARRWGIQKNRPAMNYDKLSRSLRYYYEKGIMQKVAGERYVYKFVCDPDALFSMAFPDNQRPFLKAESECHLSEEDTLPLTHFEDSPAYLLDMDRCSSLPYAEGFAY
Sequence of ELF4 (Q99607 whole entry): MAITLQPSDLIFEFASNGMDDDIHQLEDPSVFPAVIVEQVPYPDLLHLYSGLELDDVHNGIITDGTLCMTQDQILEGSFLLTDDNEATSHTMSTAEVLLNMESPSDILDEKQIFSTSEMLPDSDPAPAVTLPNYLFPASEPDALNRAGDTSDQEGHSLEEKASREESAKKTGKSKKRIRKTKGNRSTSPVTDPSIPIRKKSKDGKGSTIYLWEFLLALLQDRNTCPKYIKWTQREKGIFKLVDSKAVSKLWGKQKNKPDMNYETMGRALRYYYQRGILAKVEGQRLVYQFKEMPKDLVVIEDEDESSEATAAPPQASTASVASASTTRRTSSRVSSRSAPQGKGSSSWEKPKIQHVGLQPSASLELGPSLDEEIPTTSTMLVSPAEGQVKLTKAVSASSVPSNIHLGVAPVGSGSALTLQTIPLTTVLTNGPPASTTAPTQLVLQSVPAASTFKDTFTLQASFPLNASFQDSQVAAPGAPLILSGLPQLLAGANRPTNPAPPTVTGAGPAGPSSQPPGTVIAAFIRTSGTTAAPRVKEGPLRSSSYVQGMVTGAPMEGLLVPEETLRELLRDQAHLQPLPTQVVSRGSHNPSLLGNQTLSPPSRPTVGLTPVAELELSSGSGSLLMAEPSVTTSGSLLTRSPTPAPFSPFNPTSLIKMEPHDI
Sequence of ELF1 (P32519 whole entry): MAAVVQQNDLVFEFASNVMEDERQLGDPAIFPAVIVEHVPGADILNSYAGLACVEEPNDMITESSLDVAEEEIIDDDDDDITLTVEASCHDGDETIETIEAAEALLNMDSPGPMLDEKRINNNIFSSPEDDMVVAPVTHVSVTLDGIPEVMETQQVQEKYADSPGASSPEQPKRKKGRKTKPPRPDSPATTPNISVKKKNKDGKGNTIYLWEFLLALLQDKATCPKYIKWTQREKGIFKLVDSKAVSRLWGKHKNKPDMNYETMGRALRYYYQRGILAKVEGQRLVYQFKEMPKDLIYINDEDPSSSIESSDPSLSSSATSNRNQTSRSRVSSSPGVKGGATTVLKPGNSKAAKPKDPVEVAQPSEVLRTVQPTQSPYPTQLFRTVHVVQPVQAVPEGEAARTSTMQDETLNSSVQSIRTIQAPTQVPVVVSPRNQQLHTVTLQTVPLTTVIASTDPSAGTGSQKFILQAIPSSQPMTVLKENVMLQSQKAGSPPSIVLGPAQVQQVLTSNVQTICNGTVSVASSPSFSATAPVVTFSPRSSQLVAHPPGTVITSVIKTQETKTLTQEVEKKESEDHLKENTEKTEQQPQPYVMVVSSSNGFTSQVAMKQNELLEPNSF

**Q.** Which results are given for GTACGA?
**A.** binding signal [1]: 1.03 fold enrichment (6-mer frequency, TF over GST control); binding signal [2]: 1.14 fold enrichment (6-mer frequency, TF over GST control); binding signal [3]: 1.04 fold enrichment (6-mer frequency, TF over GST control); binding signal [4]: 1.08 fold enrichment (6-mer frequency, TF over GST control); binding signal [5]: 1.04 fold enrichment (6-mer frequency, TF over GST control); binding signal [6]: 1.05 fold enrichment (6-mer frequency, TF over GST control); binding signal [7]: 1.02 fold enrichment (6-mer frequency, TF over GST control); binding signal [8]: 1.02 fold enrichment (6-mer frequency, TF over GST control); binding signal [9]: 1.11 fold enrichment (6-mer frequency, TF over GST control); binding signal [10]: 1.04 fold enrichment (6-mer frequency, TF over GST control); binding signal [11]: 1.11 fold enrichment (6-mer frequency, TF over GST control); binding signal [12]: 1.09 fold enrichment (6-mer frequency, TF over GST control); binding signal [13]: 1.02 fold enrichment (6-mer frequency, TF over GST control); binding signal [14]: 1.16 fold enrichment (6-mer frequency, TF over GST control); binding signal [15]: 1.05 fold enrichment (6-mer frequency, TF over GST control)

From publication PMC7862700, “An all-to-all approach to the identification of sequence-specific readers for epigenetic DNA modifications on cytosine”
